Screening results (PubChem BioAssay)
Bst PK mod – pyruvate kinase (B. stearothermophilus) modulation. hit rate 1.2% among 51,000. Potency, µM. purified pyruvate kinase, luminescence ATP production; ribose 5-phosphate activator present at AC10; in the data active = potency below about 11 µM; inconclusive = mostly about 12 µM to 25 µM;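 the screen sought inhibitors and activators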;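 also: scaled between full activation by ribose 5 phosphate and full inhibition by luteolin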
ALOX15 inhib – inhibitors of human 15-lipoxygenase (ALOX15); P16050; purified 15hLO-1, xylenol orange hydroperoxide absorbance; Potency, µM (series often up to 57.1 µM), inactives show at the highest dose activity change, negative = inhibition, actives largely listed as inhibitors; hit rate 1.4% among 74,000; also: % is scaled to controls: 0 for no effect and ±100 for the full control effect; nearly all actives have a fitted effect of over 55% in size
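Purified human 15hLO-1 (40 nM) in 25 mM Hepes pH 7.5, 0.01% Triton X-100, preincubated 15 min RT with compound, then 50 uM arachidonic acid for 6 min. Hydroperoxide read by ferrous/xylenol orange, 30 min; 573/405 nm absorbance ratio gave progress.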
HEK293 cAMP cs – raises cAMP in parental HEK293 cells, TSHR agonist counter-screen | Potency, µM (top dose mostly 57.1 µM), for the others: top-dose activation, actives largely listed as activators | hit rate 2.5% among 73,000 | parental HEK293 CNG cAMP sensor, membrane potential fluorescence; also: % of control where 0% means no effect; nearly all actives have a fitted effect of over 55% in size
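Counterscreen for endogenous-receptor signalling: CNG-channel HEK 293 cells report cAMP rise by membrane depolarization. After 60 min dye equilibration with 100 uM RO 20-1724, compounds incubated 30 min before bottom-read fluorescence at 590 nm.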
Luciferase inh – inhibitors of firefly luciferase; hit rate 2.2% among 72,000; purified firefly luciferase, luminescence, 8 min; Potency, µM (highest dose often 57.1 µM), for the others: at the top dose activity change, negative = inhibition, actives largely listed as inhibitors; also: % is scaled to controls: 0 for no effect and ±100 for the full control effect; nearly all actives have a fitted effect of over 40% in size
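Inhibition of light generation by firefly luciferase from ATP and luciferin was profiled with concentration-response curves per sample, ATP held at 10 uM within the enzyme's linear range. Plates were read by luminescence after an 8-minute ambient incubation.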
Tau filament bind – binds recombinant human tau filaments | P10636 | recombinant tau filaments, thioflavin S fluorescence, 15 h; filaments grown with octadecylsulfate alongside compound | Potency, µM (titrated, usually from 57.1 µM), for the others: top-dose activity change, negative = inhibition | hit rate 2% among 71,000;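 also: % is scaled to controls: 0 for no effect and ±100 for the full control effect; actives lower thioflavin S fluorescence by blocking filaments or displacing dye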
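Recombinant tau protein (human, 1 uM final) plus 30 uM ODS in HEPES pH 7.4 with NaCl, DTT and thioflavine S. Compound present from the start; fluorescence at 510 nm after 15 h, 37 C.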
TSHR ag – activates the human thyroid stimulating hormone receptor | hit rate 0.48% among 73,000 | Potency, µM (titrated, usually from 57.1 µM), for the others: at the highest dose activation, actives largely listed as activators | AID 926 | P16473 | HEK293-CNG-TSHR cells (CNG channel as cAMP sensor), membrane potential dye, cAMP; active = well fitted activation curve with a large enough effect in the main read-out, with a control signal flat, not every such curve was filed as active; inconclusive = small, poorly fitted or top-dose-only effect, or a change in a side signal; inactive = no such curve, though single readings can be large or run the other way; % of control where 0% means no effect;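 also: the control signal comes from parental cells without the receptor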
Target sequence (P16473 whole entry, looked up): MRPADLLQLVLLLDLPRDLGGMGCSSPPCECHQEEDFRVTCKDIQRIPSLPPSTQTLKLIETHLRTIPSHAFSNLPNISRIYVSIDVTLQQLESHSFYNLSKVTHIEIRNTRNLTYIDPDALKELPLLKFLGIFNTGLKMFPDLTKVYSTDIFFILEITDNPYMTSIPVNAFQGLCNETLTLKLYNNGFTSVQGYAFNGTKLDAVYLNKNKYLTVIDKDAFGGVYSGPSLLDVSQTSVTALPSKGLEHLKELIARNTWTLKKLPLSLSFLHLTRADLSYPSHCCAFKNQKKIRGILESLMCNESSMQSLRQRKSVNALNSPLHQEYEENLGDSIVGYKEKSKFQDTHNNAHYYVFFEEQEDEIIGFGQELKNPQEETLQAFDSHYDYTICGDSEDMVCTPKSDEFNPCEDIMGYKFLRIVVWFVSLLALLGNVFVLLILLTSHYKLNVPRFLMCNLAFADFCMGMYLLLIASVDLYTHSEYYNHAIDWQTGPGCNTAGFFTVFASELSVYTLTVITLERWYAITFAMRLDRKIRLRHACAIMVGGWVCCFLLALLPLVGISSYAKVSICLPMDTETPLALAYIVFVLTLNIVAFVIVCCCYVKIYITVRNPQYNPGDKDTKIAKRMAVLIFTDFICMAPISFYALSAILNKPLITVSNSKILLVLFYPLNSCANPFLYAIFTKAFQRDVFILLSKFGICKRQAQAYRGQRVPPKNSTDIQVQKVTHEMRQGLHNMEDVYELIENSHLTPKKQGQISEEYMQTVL
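HEK 293 cells stably expressing TSHR and a modified CNG channel, with CNG-only parental cells as counterscreen, were preloaded 60 min at room temperature with membrane potential dye containing 100 uM RO 20-1724. Compound exposure was 30 min, and depolarization was read as fluorescence at 590 nm.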
Starred values were filed as active, the others as inactive; i = inactive; ? = inconclusive; . = no result given; ! = not confirmed by another sample; [ ] = dose if it differs, or a comment. Only some compounds are listed: those with a hit (about 7.8% of all), similar ones and a draw of the others. Unless noted, calls follow the shape of the dose curve; as a rule, active = well fitted curve in the direction sought with a large enough effect; inconclusive = small, poorly fitted or top-dose-only effect, or another doubt; inactive = no such curve, though single readings can be large; an effect the other way counts as inactive or inconclusive. Potency is read from the fitted curve at half-maximal effect.

SMILES	Bst PK mod	ALOX15 inhib	HEK293 cAMP cs	Luciferase inh	Tau filament bind	TSHR ag
Nc1cc(-c2ccncc2)c[nH]c1=O	.	13µM*	1%[25.6 µM]	-5%[25.5 µM]	3%[25.6 µM]	-10%[25.6 µM]
O=C(Nc1nc2ccccc2[nH]1)c1ccccc1F	1.4*	-2%	6%	1µM*	-5%	3%
CS(=O)(=O)N1CCN(c2ccccc2NC(=O)c2cccs2)CC1	>57	-2%	?	5%	-25%	?
CN(CCc1ccccn1)c1ccc2c(c1)C(=O)c1ccccc1-2	.	2%[11.4 µM]	-31%[11.4 µM]	-24%[11.4 µM]	4µM*	?
O=C(Nc1ccc2c(c1)OCO2)c1cccc(Cl)c1	.	-2%	1%	13µM*	11%	-14%
NCC[C@H]1CCC[C@H](CCN)N1	.	5%	15%	3%	1%	2%
COc1ccc(C(=O)Nc2nc3ccccc3[nH]2)cc1OC	i	-9%	11%	25µM*	6%	23%
Clc1ccc2[nH]c3c(c2c1)CCc1cn[nH]c1-3	.	?	-26%	-10%	16µM*	-24%
COc1ccc(-c2cc(C(F)F)n3ncc(C(=O)N4CCSCC4)c3n2)cc1	>57	1%	?	0%	-21%	?
CCCCCCn1c(-c2ccco2)nc2oc3cc(OC)ccc3c(=O)c2c1=O	>57	-26%	-21%	0%	3.2µM*	.
Cc1ccc(-c2nc3nc4ccccc4nc3n2Cc2ccco2)cc1	i	?	25µM*	10µM*	16µM*	?
CCCSc1nc(C)c(-c2csc(C(C#N)=C3CCCC3)n2)cc1C#N	>57	?	4%	0%	16µM*	3%[11.4 µM]
CC(=O)N1CCC[C@@]2(CCN(Cc3nccs3)C2)C1	.	7%	8%	2%[11.4 µM]	-1%	2%
CCOc1ccc2nc(C)cc(C(=O)O)c2c1	>57	4%	7%	2%	8%	.
COc1cc(C(=O)Nc2ccccn2)cc(OC)c1OC	>26	.	.	1%[25.5 µM]	.	.
COc1ccc(CCNc2ncnc3c2oc2ccccc23)cc1OC	i	8%	13µM*	1%	24%	?
COc1ccc(/C=C/C(=O)c2ccc(C)s2)cc1	.	-12%[25.6 µM]	.	.	.	.
COc1cccc(Cn2c(Oc3cccc(C)c3)nc3c2c(=O)n(C)c(=O)n3C)c1	>57	-9%	25µM*	-1%	68%	?
C=Cc1ccc(C=C)cc1	.	-16%	0%	.	13%	4%
CCc1c(O)nc(SCc2ccccc2)n(C(C)CC)c1=O (stereo not drawn)	.	-4%	25µM*	0%	8%	?
CCCS(=O)(=O)NCCc1csc(-c2cccnc2)n1	.	-8%	4%	-1%	-18%	36%
CCCCC[C@H](O)/C=C\[C@H]1[C@H](C/C=C\CCCC(=O)O)[C@@H](O)C[C@H]1O (tested in a mixture with another compound)	.	13%[25.6 µM]	13µM*	-1%[25.5 µM]	10%[25.6 µM]	?
CC1CCC(C(=O)O)NC1c1ccc(-c2ccco2)cc1 (stereo not drawn)	.	8%[11.4 µM]	5%[11.4 µM]	.	.	8%[11.4 µM]
O=C1CC(c2ccc3c(c2)OCO3)Sc2nc3ccccc3n21 (stereo not drawn)	4.5*	-1%	?	4µM*	1%	?
CC1(C)Cc2nc(N)c(C(=O)NCCO)cc2CO1	>26	.	.	-1%[25.5 µM]	.	.
SMILES	Bst PK mod	ALOX15 inhib	HEK293 cAMP cs	Luciferase inh	Tau filament bind	TSHR ag
Cc1cc(NC(=O)c2ccccc2)sc1C	.	?	1%	13µM*	-10%	2%
CC(C)c1ccc2oc(-c3ccc(N)cc3)nc2c1	.	-12%[11.4 µM]	-9%[11.4 µM]	1.3µM*	?	-12%[11.4 µM]
CS(=O)(=O)c1sc2nc(-c3cccs3)cc(-c3ccccc3)c2c1N	>57	?	?	-1%	7.9µM*	?
COc1cccc(Cn2c(=O)c(C)nc3cnc(Oc4cccc(Cl)c4)nc32)c1	.	0%	?	0%[11.4 µM]	-27%	?
O=c1c(-c2ccc(Cl)cc2)nc2cncnc2n1Cc1ccc(F)cc1	.	-2%	10%	2%[11.4 µM]	?	15%
Cc1nc2cnc(Oc3cccc(Cl)c3)nc2n(CCc2ccccc2)c1=O	.	-6%	3.2µM*	1%[11.4 µM]	2%	?
Cc1ccc(-c2noc(CCC(=O)NC3CCN(Cc4ccccc4)CC3)n2)cc1	>57	-6%	?	-1%	0%	?
Cc1cc(Cc2cc(Cc3cc(C)cc(C(C)(C)C)c3O)c(C)cc2C)c(O)c(C(C)(C)C)c1	.	-22%[11.4 µM]	-2%[11.4 µM]	1%[11.4 µM]	?	-7%[11.4 µM]
Cc1noc(C)c1COC(=O)CCN1c2ccccc2Sc2ccccc21	.	-14%	16%	-2%	20µM*	.
Cc1nnc(NC(=O)C2COc3ccccc3O2)s1 (stereo not drawn)	>57	5%	0%	-1%	5%	-5%
COc1ccc(-c2nc3cnc(Nc4cccc(OC)c4)nc3n(C[C@H]3CCCO3)c2=O)cc1	.	?	4%	-2%[11.4 µM]	107%	-8%
NC(=NCCCCCCN=C(N)/N=C(\N)Nc1ccc(Cl)cc1)/N=C(\N)Nc1ccc(Cl)cc1	.	?	10%	2%[25.5 µM]	6.3µM*!	?
CCCCCN(CCCCC)C(=O)[C@H](CCC(=O)O)NC(=O)c1ccc(Cl)c(Cl)c1	.	-4%[25.6 µM]	?	4%[25.5 µM]	5%[25.6 µM]	?
c1ccc2c(c1)CCN(c1nc3cc4c(cc3s1)OCCO4)C2	0.44*	4µM*	-11%	0.32µM*	-7%	-14%
O=C(Nc1ccccc1NC(=O)c1ccco1)c1ccco1	.	-4%	5%	-1%	2%	2%
Cc1cc(C)n(-c2nnc(C)n2/N=C/c2cc(Br)ccc2OCc2ccccc2)n1	.	?	3.2µM*	2%	39%[11.4 µM]	?
CCCn1c(C)nc2c(NCCN3CCOCC3)nc(C)nc21	.	4%	0%	.	9%	6%
Cn1c2c(c3ccccc31)CC/C2=N\O	.	25µM*	-13%	-4%	4%	6%
Cc1ccc(-c2nnn(CC(=O)Nc3cccc4cccnc34)n2)o1	.	?	25µM*	-3%	64%	?
CCOc1ccc(/C=C/C(=O)c2cccs2)cc1	.	-3%[25.6 µM]	.	.	.	.
